# Measured values as given in ChEMBL document CHEMBL3988442, “University of Dundee, Small-Polar-MMV Screening Library” (2021).
# In all, about 48,000 compounds went through this assay and about 13,000 (27%) showed an effect of 50% or more. The list shows a part of the results.
# System: Wolbachia pipientis
# Test: Anti-Wolbachia Cell-Based Screen
# Assay type: functional
# Design: scale not given: in the data most compounds retested in dose-response had high values
# Conditions: 5 µM
row,SMILES,Percent Effect [%]
1,O=C(NCc1ccco1)c1cc(N2CC[C@@H](O)C2)ccn1,15.64
2,Cc1ccc(CNCC2Cn3nncc3CO2)s1 (stereo not drawn),98.39
3,Cc1nn(CCC#N)c(C)c1CCC(=O)N(C)C.Cl,11.54
4,CN(Cc1nnc2n1CCC2)C(=O)NCCc1ccc2c(c1)OCO2,2.683
5,O=C(c1cccn1Cc1cccs1)N1CCN2CCCCC2C1 (stereo not drawn),106.1
6,COC(=O)c1cccn1C1CCN(Cc2cccc(C(N)=O)c2)CC1,132.6
7,Cc1ccc(OCCN(C)Cc2ccc(S(=O)(=O)N(C)C)o2)cc1,101.9
8,CCCc1nnc(SCC(=O)Nc2cc(C(C)(C)C)nn2C)[nH]1,5.759
9,CCc1cnc(N2C[C@H]3C[C@H](C(=O)NC4CCC4)[C@@H](C2)O3)nc1,-0.2357
10,Cc1ccn2ncc(C(=O)N3CCCC(c4cc(C)[nH]n4)C3)c2n1 (stereo not drawn),1.6
11,CN(C)Cc1nnc(C(=O)N(C)Cc2ccc(C(F)(F)F)cc2)o1,-9.605
12,CCc1ccccc1NC(=O)C1CN(C(C)=O)C1,6.296
13,Cc1ccc(CNc2ccccc2-n2ccc(C)n2)nc1,-1.934
14,O=C(NCCc1cccs1)[C@]12COC[C@H]1CN(c1ncccn1)C2.O=C(O)C(F)(F)F,-26.22
15,CCNC(=O)N1CCC(c2ccccc2)C1 (stereo not drawn),124.1
16,CN(CCc1ccccc1)Cc1cnc(C2(C)CCCCO2)nc1 (stereo not drawn),153.2
17,O=C(NC[C@]12COC[C@H]1CN(CC1CCOCC1)C2)c1ccco1.O=C(O)C(F)(F)F,6.419
18,O=C1CCC(c2nc(C3CCNCC3)no2)N1 (stereo not drawn),104.8
19,COC[C@H]1CC[C@H]2[C@H](CCN2C(=O)c2ccncc2F)O1,114.1
20,COc1ccc(C(=O)N2CC(=O)N(C3CCC3)CC(O)C2)cc1OC (stereo not drawn),103.9
21,CC(=O)N1CCS(=O)(=O)[C@@H]2CCN(CC(C)C)CC[C@@H]21.O=C(O)C(F)(F)F,-6.859

row,SMILES,Percent Effect [%]
1,c1cnc(N2CCC(c3csc(Nc4cnccn4)n3)CC2)nc1,101.3
2,O=C(NCCCn1cccn1)C1(c2ccc(Br)cc2)CC1,-2.807
3,O=C(c1cccnc1)N1C[C@@H]2CC[C@H](C1)N(Cc1cccc(Cl)c1F)C2,-33.46
4,CC(Cn1cncn1)Nc1ccc(-c2nccn2C)nn1 (stereo not drawn),-4.731
5,O=C(O)c1ccc(N2CCC(Oc3cccc(F)c3)CC2)nc1,7.42
6,Cc1ccc2nc(CN3CCC(O)(Cn4ccnc4)CC3)cc(O)c2c1,-4.196
7,Cc1ccc(C(NC(=O)CC2CCN(C(C)C)CC2)C(=O)O)cc1 (stereo not drawn),-11.69
8,Cc1cnc(N2CCC3(CCCN(c4ncc(F)cn4)C3)C2)nc1 (stereo not drawn),103
9,CCc1cc(CNC(=O)C2CCCN(C(=O)NCC(C)C)C2)[nH]n1 (stereo not drawn),152.4
10,Cc1ncsc1CN1CC[C@H]2OCC[C@@]2(C(=O)N2CCCO2)C1,-1.32
11,CCc1[nH]ncc1C(=O)N1CCCN(Cc2cnn(C)c2)CC1,-4.439
12,O=C(C1CCC2(CCN(Cc3cccnc3)CC2)CO1)N1CCCC1.O=C(O)C(F)(F)F.O=C(O)C(F)(F)F (stereo not drawn),90.21
13,CC(=O)Nc1cnc(-n2ccnc2)nc1,0.9267
14,Cn1cc(C2(C)CN(C(=O)Nc3ccccc3F)CCO2)cn1 (stereo not drawn),1.448
15,CCOc1ncccc1CNC(=O)c1csc(Br)c1,-22.46
16,CCc1nc(CN2CCCN(C(=O)c3cn[nH]c3C)CC2)cs1,4.84
17,CC(NC(=O)c1cccc[n+]1[O-])c1ccc2c(c1)CCC(=O)N2 (stereo not drawn),-1.39
18,Cc1cc(C)c2[nH]c(=O)c(CN3CCCC4(C3)CN(C)C(=O)O4)cc2c1 (stereo not drawn),-2.953
19,Cn1ccnc1CNC1CCCN(Cc2noc(C3CC3)n2)C1 (stereo not drawn),-20.64
20,OCC1CCCN1c1cc(NCCc2c[nH]c3ccccc23)ncn1 (stereo not drawn),7.134
21,FC(F)(F)c1ccc(-n2ccnc2-c2cc3n(n2)CCNC3)cn1,0.08182

row,SMILES,Percent Effect [%]
1,Cc1ccc(N2CC[C@@H]3[C@@H]2CCN3C(=O)Cc2ccccc2)nn1.O=C(O)C(F)(F)F,108
2,CNC(=O)[C@H]1C[C@@H]2CN(C(=O)Nc3ccc(F)cc3)C[C@H]1O2,-4.608
3,CCC(CC)(CC(=O)OC)NC(=O)Nc1nnc(-c2ccccn2)s1,-2.114
4,Cc1cccc(CNCc2c(C(C)C)nn(C)c2N2CCOCC2)n1,-7.798
5,O=C(O)C(F)(F)F.O=C(O)C(F)(F)F.O=C(c1cccnc1)N1CC[C@H](OCC2CC2)[C@@H]1Cc1cccnc1,-13.6
6,CCn1c(C2CCN(C(=O)c3ccc4cc[nH]c4c3)CC2)n[nH]c1=O,3.076
7,CC(C)NC(=O)[C@H]1CCS(=O)(=O)[C@@H]2CN(c3ncccn3)C[C@H]12,-3.711
8,O=C(O)C(F)(F)F.OCCN1CCC2(CCc3cc(-c4ccoc4)ccc32)CC1,-5.602
9,Cc1cnc(C(=O)N2CCC3(CCN3Cc3ccc(F)cc3)C2)cn1.O=C(O)C(F)(F)F (stereo not drawn),105.8
10,O=C(C1CC1)N1C[C@H]2CNC[C@@]2(C(=O)NCCCc2ccccc2)C1,-23.56
11,O=C(NC1CCN(c2ccccc2Br)C1)c1c[nH]nn1 (stereo not drawn),111.1
12,Cc1nc(CN2C(=O)COC3(CCN(Cc4ccco4)CC3)C2C)cs1.O=C(O)C(F)(F)F (stereo not drawn),-6.139
13,CCCS(=O)(=O)N1CCC(Nc2c(F)cc(C#N)cc2F)CC1,13.62
14,CCCNC(=O)CCc1ccnc2ccccc12,-4.736
15,CC(Cn1cccn1)NCCS(=O)(=O)c1ccc(Cl)cc1 (stereo not drawn),2.973
16,COc1ccc(CN(Cc2cnc(N)nc2)CC2CCCO2)c(OC)c1.O=C(O)CC(O)(CC(=O)O)C(=O)O (stereo not drawn),113.1
17,CCn1cc(CN2CCCC2c2nc(C(C)C)no2)cc1C#N (stereo not drawn),-5.015
18,Cc1nc(C)n(CC2CCCN2CCCOc2ccc(F)cc2)n1 (stereo not drawn),2.053
19,COc1nc2c(cc1C(=O)N1CC[C@H](CO)[C@@H](O)C1)CCC2,9.103
20,CCc1ncc(C(=O)N2CCCC2Cn2cccn2)s1 (stereo not drawn),101.3
21,CC(C)Oc1ccc(C(=O)NCc2ccnc(N3CCCC3)c2)cn1,1.854
